Measured values as given in PubChem BioAssay (NCATS).
Results filed as inconclusive are left out. Entries that show only a call come without a potency. Active and inactive are the calls of the source. Unless noted, calls come from the whole dose curve; as a rule, active = well fitted curve in the direction sought with a large enough effect; inconclusive = small, poorly fitted or top-dose-only effect, or another doubt; inactive = no such curve, though single readings can be large; an effect the other way counts as inactive or inconclusive.

Legend:
[1] = target: Calcium and integrin-binding protein 1 (Homo sapiens) (UniProt Q99828); experiment: Primary qHTS for Identification of Calcium Integrin Binding Protein 1 (CIB1) Competitor (AID 1508620);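 note: GST tagged CIB1 binding a fluorescein labelled alphaIIb integrin peptide tracer; top concentration of the series differs between compounds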
Outline: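 Fluorescence polarization competition: GST-tagged CIB1 (1 uM final) preincubated with compound 15 min at room temperature, then FITC-labelled alphaIIb peptide (100 nM final) added. After 15 min at room temperature, polarization read at Ex 480/Em 540.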

[2] = Primary qHTS for small molecule stabilizers of the endoplasmic reticulum resident proteome: Secreted ER Calcium Modulated Protein (SERCaMP) assay (AID 1508630)
Outline: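 GLuc-SERCaMP-expressing SH-SY5Y cells, pretreated 16 h with compound, are challenged with thapsigargin to empty ER calcium stores; after 4 h, coelenterazine is added directly to the medium and luminescence is imaged.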

[3] = A High-Content qHTS Against Drug Library for the Identification of Small Molecules that Inhibit DYT1 Early Onset Primary Dystonia-Associated Cell Pathology (AID 1645839; calls by dose curve; note: series mostly up to about 46 µM)
Outline: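 Flp-In T-REx 293 cells with tetracycline-inducible EGFP-delE hTOR1A (WT EGFP-hTOR1A as reference), 800 cells/well; compound added with tetracycline, 48 h at 37 C. Fixed, permeabilized cells imaged; %pathology (punctate TorsinA) primary, cell count counterscreen.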

[4] = target: Cytochrome P450 2D6 (Homo sapiens) (UniProt P10635); experiment: Cytochrome P450 family 2 subfamily D member 6 (CYP2D6) small molecule antagonists: luciferase biochemical (cell-free) qHTS assay (AID 1645840; active = well fitted curve in the direction sought with a large enough effect in the repeat runs; an effect the other way counts as inactive or inconclusive; note: nearly all actives have a fitted effect of over 55% in size; note: potency is the fitted concentration of half-maximal effect)
Outline: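 P450-Glo luminescent screen: recombinant CYP2D6 enzyme–proluciferin substrate mix preincubated with compound 10 min at room temperature, then NADPH regeneration added for 1 h at room temperature. Detection reagent added for 20 min; luciferin light read as relative luminescence units.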

[5] = target: Cytochrome P450 3A4 (Homo sapiens) (UniProt P08684); experiment: Cytochrome P450 family 3 subfamily A member 4 (CYP3A4) small molecule antagonists: luciferase qHTS assay (AID 1645841; active = well fitted curve in the direction sought with a large enough effect in the repeat runs; an effect the other way counts as inactive or inconclusive; note: potency is the fitted concentration of half-maximal effect; nearly all actives have a fitted effect of over 45% in size)
Outline: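 P450-Glo CYP3A4 enzyme with proluciferin substrate preincubated 10 min with compound at room temperature, then NADPH regeneration 1 h. Luciferin detection reagent added for 20 min; luminescence recorded. Ketoconazole positive control.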

[6] = target: Cytochrome P450 2C9 (Homo sapiens) (UniProt P11712); experiment: Cytochrome P450 family 2 subfamily C member 9 (CYP2C9) small molecule antagonists: luciferase biochemical (cell-free) qHTS assay (AID 1645842; active = well fitted curve in the direction sought with a large enough effect in the repeat runs; an effect the other way counts as inactive or inconclusive; note: series mostly up to about 57 µM; nearly all actives have a fitted effect of over 55% in size)
Outline: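 Luminescence, after 20 min with luciferin detection reagent, reflected CYP2C9 turnover during a 1 h NADPH-driven reaction at 37C. Enzyme-substrate mix contained 0.4% bovine serum albumin and was preincubated with compound 10 min at room temperature.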

[7] = target: Papain (Carica papaya) (UniProt P00784); experiment: Primary qHTS assay for inhibitors of the protease papain (AID 1645873);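 note: papain turnover of Z-FR-AMC read as the AMC fluorescence gain over 10 min; series mostly up to about 50 µM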
Papain (Carica papaya), sequence (P00784 whole entry, looked up): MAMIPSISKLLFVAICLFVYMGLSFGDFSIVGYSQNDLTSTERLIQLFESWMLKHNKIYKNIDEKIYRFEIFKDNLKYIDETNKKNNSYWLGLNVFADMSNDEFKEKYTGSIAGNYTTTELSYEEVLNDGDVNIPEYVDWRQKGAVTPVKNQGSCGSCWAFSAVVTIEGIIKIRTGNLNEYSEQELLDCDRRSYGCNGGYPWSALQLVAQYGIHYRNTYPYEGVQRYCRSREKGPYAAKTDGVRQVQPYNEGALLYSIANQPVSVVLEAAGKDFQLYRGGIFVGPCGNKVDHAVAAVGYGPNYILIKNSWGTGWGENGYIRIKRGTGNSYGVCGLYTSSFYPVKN

Calcium and integrin-binding protein 1 (Homo sapiens), sequence (Q99828 whole entry, looked up): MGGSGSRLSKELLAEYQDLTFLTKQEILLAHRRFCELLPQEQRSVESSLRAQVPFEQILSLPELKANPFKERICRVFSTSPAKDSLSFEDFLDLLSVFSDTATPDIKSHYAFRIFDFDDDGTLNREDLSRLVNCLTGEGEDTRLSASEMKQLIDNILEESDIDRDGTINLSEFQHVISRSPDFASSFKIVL
Cytochrome P450 2D6 (Homo sapiens), sequence (P10635 whole entry, looked up): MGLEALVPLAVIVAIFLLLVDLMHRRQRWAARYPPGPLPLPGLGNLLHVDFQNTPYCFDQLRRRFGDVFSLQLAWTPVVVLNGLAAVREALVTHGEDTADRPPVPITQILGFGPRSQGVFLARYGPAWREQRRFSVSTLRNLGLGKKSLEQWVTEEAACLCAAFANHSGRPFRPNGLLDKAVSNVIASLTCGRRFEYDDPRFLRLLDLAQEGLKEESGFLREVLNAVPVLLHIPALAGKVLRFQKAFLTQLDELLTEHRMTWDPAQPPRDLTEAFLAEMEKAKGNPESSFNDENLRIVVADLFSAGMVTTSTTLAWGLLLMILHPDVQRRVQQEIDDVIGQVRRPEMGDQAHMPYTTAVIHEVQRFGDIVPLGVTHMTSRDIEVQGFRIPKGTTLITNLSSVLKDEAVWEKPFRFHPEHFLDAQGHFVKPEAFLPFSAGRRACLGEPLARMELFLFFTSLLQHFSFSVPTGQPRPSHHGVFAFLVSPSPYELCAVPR
Cytochrome P450 2C9 (Homo sapiens), sequence (P11712 whole entry, looked up): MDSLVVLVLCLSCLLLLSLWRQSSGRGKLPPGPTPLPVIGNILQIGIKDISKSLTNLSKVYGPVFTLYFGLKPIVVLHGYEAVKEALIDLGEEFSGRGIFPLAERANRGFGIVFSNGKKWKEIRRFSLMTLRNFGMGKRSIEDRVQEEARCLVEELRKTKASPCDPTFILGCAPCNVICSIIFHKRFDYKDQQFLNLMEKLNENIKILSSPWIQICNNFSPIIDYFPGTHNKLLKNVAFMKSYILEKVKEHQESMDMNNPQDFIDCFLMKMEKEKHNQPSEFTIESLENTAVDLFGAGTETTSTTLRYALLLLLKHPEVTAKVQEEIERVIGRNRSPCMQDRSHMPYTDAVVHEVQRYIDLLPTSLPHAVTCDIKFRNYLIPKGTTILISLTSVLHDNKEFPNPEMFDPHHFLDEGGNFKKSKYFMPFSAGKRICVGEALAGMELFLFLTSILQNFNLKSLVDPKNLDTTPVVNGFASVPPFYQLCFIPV
Cytochrome P450 3A4 (Homo sapiens), sequence (P08684 whole entry, looked up): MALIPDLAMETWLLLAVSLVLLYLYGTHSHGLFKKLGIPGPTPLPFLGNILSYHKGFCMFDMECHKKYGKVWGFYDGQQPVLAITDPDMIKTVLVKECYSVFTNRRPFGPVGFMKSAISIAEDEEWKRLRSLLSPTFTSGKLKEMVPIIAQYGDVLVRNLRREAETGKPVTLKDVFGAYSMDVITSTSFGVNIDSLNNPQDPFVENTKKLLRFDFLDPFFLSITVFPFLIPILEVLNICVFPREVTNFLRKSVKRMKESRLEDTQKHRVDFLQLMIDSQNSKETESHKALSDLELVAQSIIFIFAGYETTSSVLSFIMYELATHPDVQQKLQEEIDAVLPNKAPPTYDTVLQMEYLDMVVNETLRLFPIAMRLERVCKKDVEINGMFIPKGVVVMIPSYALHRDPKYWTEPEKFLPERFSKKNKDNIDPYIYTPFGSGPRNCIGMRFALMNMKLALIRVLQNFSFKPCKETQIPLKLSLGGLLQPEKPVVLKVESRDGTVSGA

Oc1cccc(-c2nc(N3CCOCC3)c3oc4ncccc4c3n2)c1
outcome [1]: inactive | Potency [2]: inactive

CC(c1cc2ccccc2s1)N(O)C(N)=O (stereo not given)
outcome [1]: inactive | Potency [2]: inactive | Potency [3]: inactive | Potency [4]: inactive | Potency [5]: 13.8 µM (active)

CC(C)NCC(O)COc1ccc(COCCOC(C)C)cc1 (stereo not given)
outcome [1]: inactive | Potency [2]: inactive | Potency [3]: inactive | Potency [4]: inactive | Potency [6]: inactive | Potency [7]: inactive

CCOC(=O)C1=C[C@]2(CC)CCCN3CCc4c(n1c1ccccc41)[C@@H]32
outcome [1]: inactive | Potency [2]: inactive | Potency [3]: inactive | Potency [4]: 4.9 µM (active)

Cc1cc(C=c2sc3nc4ccccc4n3c2=O)c(C)n1-c1ccccc1
outcome [1]: inactive | Potency [2]: inactive

O=C(C1CC1)N1CC[C@@H](Cn2c(-c3ccc(-c4ccc5occc5c4)cc3)nc3cnccc32)C1
outcome [1]: inactive | Potency [2]: inactive

O=C(C=Cc1ccc(/C=C/C(=O)Nc2ccc(C3=NCCN3)cc2)cc1)Nc1ccc(C2=NCCN2)cc1
outcome [1]: inactive | Potency [2]: inactive

CNC(=O)c1ccc(N2C(=S)N(c3ccc(C#N)c(C(F)(F)F)c3)C(=O)C2(C)C)cc1F
outcome [1]: inactive | Potency [2]: inactive

CC(C[N+](C)(C)C)OC(N)=O (stereo not given)
outcome [1]: inactive | Potency [2]: inactive | Potency [3]: inactive | Potency [4]: inactive | Potency [6]: inactive | Potency [7]: inactive

NC(=O)c1ccc(I)c([N+](=O)[O-])c1
outcome [1]: inactive | Potency [2]: inactive

CN[C@@H](C)C(=O)N[C@H]1CCCC[C@H]2CC[C@@H](C(=O)N[C@@H](c3ccccc3)c3cn(CCCCc4ccc(CCCCn5cc([C@@H](NC(=O)[C@@H]6CC[C@@H]7CCCC[C@H](NC(=O)[C@H](C)NC)C(=O)N76)c6ccccc6)nn5)cc4)nn3)N2C1=O
outcome [1]: inactive | Potency [2]: inactive
